The results in this text go back to PMC7862700, “An all-to-all approach to the identification of sequence-specific readers for epigenetic DNA modifications on cytosine”.

Holding throughout (experiment): DAPPL (digital affinity profiling via proximity ligation, sequencing); 10 mM Tris-HCl pH 7.5, 50 mM NaCl, 1 mM DTT, 4% glycerol, room temperature, 30 min; GST-TFs on glutathione beads, 16-mer random dsDNA library, 0.1% formaldehyde crosslink after washing; high values mean tight binding
One assay addresses T1, FEV (Homo sapiens, UniProt Q99581 1-238).
T1 sequence: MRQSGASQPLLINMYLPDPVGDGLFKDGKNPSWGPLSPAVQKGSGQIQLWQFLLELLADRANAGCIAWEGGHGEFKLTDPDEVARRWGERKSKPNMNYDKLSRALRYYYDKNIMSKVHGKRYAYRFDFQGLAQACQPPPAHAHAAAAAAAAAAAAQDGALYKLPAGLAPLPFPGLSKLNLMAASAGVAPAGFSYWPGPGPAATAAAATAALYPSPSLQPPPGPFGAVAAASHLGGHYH
The following applies: protein: recombinant; tags: N-terminal GST; dsDNA, one strand shown. A digest of the protocol: (§1)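 Binding signal is defined as a hexamer's read frequency for one factor over its frequency for the tag-only sample. To obtain reads, GST-fused human transcription factors were expressed in yeast, captured on glutathione beads, barcoded with DNA and pooled with that sample. Pools met 200 nmole of a 16-mer random double-stranded DNA library in Tris/NaCl/DTT/glycerol buffer for 30 min at room temperature before washing, 0.1% formaldehyde crosslinking, proximity ligation (BsaI/T4 ligase, 1 h, 37 °C), PCR and Illumina NextSeq500 sequencing.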

The next assay has as its target ETV5 (Homo sapiens, UniProt P41161 1-510). The following applies: protein: recombinant; tags: N-terminal GST; dsDNA, one strand shown. A digest of the protocol:
as §1

In the next assay the target is HSF1 (Homo sapiens, UniProt Q00613 1-529). The settings on record: protein: recombinant; tags: N-terminal GST; chain copies: 3; dsDNA, one strand shown. A digest of the protocol:
as §1

For the next assay, the target named is T2, SPIC (Homo sapiens, UniProt Q8N5J4 1-248).
T2 sequence: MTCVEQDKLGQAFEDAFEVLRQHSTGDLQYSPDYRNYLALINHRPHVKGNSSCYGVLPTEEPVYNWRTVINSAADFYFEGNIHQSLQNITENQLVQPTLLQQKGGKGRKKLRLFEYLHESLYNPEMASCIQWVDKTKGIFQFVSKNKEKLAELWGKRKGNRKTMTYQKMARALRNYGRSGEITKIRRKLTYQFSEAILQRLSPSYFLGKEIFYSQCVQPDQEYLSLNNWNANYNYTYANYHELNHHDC
The settings on record: protein: recombinant; tags: N-terminal GST; dsDNA, one strand shown. A digest of the protocol: as §1

The target of another assay is ELF4 (Homo sapiens, UniProt Q99607 1-663). The settings on record: protein: recombinant; tags: N-terminal GST; dsDNA, one strand shown. A digest of the protocol:
as §1

Another assay concerns the target T3, ELK4 (Homo sapiens, UniProt P28324-2 1-405).
T3 sequence: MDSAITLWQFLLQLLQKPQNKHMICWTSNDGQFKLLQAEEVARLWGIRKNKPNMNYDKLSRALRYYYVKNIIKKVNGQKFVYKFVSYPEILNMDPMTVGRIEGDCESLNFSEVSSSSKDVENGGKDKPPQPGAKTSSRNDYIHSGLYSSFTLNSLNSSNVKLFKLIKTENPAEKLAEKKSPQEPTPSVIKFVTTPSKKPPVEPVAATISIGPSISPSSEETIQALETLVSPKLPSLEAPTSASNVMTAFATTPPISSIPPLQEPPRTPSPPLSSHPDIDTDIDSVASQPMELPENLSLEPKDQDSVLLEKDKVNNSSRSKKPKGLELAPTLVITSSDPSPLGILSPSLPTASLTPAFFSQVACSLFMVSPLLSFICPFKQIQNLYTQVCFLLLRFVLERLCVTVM
The settings on record: protein: recombinant; tags: N-terminal GST; dsDNA, one strand shown. A digest of the protocol:
as §1

A further assay has as its target T4, ETV2 (Homo sapiens, UniProt O00321 1-342).
T4 sequence: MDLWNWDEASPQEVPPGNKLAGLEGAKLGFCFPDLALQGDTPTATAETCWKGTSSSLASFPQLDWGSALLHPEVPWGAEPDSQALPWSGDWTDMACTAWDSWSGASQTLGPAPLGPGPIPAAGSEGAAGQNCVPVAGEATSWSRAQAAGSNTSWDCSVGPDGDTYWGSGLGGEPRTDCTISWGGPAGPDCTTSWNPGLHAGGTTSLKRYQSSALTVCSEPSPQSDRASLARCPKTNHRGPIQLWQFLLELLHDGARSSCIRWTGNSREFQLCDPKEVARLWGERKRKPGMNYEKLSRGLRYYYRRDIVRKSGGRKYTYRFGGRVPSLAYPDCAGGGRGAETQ
The settings on record: protein: recombinant; tags: N-terminal GST; dsDNA, one strand shown. A digest of the protocol:
as §1

The next assay concerns the target T5, ELF3 (Homo sapiens, UniProt P78545 1-371).
T5 sequence: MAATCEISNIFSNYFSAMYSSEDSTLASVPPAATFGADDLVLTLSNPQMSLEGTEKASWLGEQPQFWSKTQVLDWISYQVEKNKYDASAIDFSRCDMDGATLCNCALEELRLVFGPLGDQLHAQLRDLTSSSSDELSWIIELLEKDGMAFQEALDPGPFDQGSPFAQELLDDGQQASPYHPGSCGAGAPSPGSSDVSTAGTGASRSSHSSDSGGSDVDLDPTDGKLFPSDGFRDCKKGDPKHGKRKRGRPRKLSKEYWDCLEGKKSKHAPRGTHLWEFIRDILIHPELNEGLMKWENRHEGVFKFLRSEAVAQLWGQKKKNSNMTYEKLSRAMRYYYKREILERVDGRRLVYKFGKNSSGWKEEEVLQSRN
The following applies: protein: recombinant; tags: N-terminal GST; dsDNA, one strand shown. A digest of the protocol:
as §1

For another assay, the target named is CRX (Homo sapiens, UniProt O43186 1-299). The following applies: protein: recombinant; tags: N-terminal GST; dsDNA, one strand shown. A digest of the protocol: as §1
The next assay deals with ETV1 (Homo sapiens, UniProt P50549 1-477). The following applies: protein: recombinant; tags: N-terminal GST; dsDNA, one strand shown. A digest of the protocol:
as §1

A further assay deals with T6, ERF (Homo sapiens, UniProt P50548 1-548).
T6 sequence: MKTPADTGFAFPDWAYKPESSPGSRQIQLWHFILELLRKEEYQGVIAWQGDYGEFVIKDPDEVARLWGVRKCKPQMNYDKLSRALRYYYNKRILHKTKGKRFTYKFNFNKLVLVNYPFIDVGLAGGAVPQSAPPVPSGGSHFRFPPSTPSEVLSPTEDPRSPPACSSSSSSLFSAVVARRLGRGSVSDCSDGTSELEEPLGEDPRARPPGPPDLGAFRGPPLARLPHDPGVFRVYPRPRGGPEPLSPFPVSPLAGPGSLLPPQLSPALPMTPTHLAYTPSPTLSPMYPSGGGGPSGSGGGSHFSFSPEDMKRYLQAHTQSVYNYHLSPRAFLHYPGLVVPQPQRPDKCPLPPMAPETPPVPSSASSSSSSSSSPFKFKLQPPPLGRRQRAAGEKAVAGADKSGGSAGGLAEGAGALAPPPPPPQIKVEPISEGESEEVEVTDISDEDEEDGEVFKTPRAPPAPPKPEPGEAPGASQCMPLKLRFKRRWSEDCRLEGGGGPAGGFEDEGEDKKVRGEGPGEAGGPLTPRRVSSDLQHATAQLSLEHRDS
The following applies: protein: recombinant; tags: N-terminal GST; dsDNA, one strand shown. A digest of the protocol:
as §1

For a further assay, the target named is T7, ETV3L (Homo sapiens, UniProt Q6ZN32 1-361).
T7 sequence: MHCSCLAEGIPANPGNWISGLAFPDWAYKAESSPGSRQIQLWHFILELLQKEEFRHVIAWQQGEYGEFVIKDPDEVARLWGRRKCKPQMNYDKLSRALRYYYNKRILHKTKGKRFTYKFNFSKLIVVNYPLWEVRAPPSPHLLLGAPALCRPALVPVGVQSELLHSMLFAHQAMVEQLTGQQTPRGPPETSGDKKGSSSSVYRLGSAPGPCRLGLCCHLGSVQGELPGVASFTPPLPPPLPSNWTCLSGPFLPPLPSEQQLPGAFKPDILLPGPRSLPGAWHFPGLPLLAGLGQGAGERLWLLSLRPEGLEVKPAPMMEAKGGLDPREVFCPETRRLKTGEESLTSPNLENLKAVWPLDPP
The settings on record: protein: recombinant; tags: N-terminal GST; dsDNA, one strand shown. A digest of the protocol:
as §1

The target of another assay is T8, ETS2 (Homo sapiens, UniProt P15036 1-469).
T8 sequence: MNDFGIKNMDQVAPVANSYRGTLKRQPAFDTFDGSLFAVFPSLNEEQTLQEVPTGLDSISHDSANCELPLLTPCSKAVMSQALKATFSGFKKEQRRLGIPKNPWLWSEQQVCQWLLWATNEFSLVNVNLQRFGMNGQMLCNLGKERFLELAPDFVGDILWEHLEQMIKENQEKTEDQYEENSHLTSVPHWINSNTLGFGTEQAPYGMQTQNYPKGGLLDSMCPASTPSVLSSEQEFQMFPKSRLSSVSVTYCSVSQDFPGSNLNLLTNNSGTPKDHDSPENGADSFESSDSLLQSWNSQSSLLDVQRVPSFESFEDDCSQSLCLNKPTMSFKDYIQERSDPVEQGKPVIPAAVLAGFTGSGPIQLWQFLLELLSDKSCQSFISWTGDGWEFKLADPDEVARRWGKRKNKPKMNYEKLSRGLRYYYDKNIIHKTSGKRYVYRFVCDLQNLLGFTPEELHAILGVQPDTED
The settings on record: protein: recombinant; tags: N-terminal GST; dsDNA, one strand shown. A digest of the protocol:
as §1

The next assay deals with T9, SPDEF (Homo sapiens, UniProt O95238 1-335).
T9 sequence: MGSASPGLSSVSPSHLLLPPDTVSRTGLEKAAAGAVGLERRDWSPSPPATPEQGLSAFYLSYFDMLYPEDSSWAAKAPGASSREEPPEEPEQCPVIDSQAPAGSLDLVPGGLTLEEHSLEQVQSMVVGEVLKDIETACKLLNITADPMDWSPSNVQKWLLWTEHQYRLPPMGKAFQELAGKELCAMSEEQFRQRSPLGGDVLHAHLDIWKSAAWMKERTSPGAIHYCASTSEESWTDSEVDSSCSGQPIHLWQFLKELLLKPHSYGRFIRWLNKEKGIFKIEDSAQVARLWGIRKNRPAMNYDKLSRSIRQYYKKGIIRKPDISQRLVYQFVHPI
The settings on record: protein: recombinant; tags: N-terminal GST; dsDNA, one strand shown. A digest of the protocol:
as §1

The next assay has as its target T10, ETV7 (Homo sapiens, UniProt Q9Y603 1-341).
T10 sequence: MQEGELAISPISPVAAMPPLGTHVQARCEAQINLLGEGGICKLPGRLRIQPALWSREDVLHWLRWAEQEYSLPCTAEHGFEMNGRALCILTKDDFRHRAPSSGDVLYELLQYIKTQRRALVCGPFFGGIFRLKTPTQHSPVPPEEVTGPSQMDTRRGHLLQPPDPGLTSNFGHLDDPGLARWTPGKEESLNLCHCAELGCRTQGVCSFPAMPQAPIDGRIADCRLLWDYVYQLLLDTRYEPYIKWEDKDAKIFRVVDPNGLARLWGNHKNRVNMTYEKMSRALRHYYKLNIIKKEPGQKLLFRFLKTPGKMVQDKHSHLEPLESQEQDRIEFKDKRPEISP
The settings on record: protein: recombinant; tags: N-terminal GST; dsDNA, one strand shown. A digest of the protocol:
as §1

A further assay deals with T11, ELF5 (Homo sapiens, UniProt Q9UKW6-2 1-255).
T11 sequence: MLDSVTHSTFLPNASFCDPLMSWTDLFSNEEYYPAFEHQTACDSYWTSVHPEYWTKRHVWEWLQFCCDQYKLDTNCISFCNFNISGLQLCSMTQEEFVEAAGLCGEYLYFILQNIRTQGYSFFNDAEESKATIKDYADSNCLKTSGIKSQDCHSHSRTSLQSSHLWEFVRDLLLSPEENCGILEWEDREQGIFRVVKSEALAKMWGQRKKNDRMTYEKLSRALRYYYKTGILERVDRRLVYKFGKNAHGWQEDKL
The settings on record: protein: recombinant; tags: N-terminal GST; dsDNA, one strand shown. A digest of the protocol: as §1

A further assay has as its target T12, ETV3 (Homo sapiens, UniProt P41162-2 1-143).
T12 sequence: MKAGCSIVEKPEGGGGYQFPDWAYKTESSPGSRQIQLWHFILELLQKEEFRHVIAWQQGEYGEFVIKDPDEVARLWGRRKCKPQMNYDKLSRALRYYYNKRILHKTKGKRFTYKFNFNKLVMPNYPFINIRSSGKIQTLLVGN
The settings on record: protein: recombinant; tags: N-terminal GST; dsDNA, one strand shown. A digest of the protocol:
as §1

The target in the next assay is ETV6 (Homo sapiens, UniProt P41212 1-452). The following applies: protein: recombinant; tags: N-terminal GST; dsDNA, one strand shown. A digest of the protocol: as §1
Sequence of ETV6 (P41212 whole entry): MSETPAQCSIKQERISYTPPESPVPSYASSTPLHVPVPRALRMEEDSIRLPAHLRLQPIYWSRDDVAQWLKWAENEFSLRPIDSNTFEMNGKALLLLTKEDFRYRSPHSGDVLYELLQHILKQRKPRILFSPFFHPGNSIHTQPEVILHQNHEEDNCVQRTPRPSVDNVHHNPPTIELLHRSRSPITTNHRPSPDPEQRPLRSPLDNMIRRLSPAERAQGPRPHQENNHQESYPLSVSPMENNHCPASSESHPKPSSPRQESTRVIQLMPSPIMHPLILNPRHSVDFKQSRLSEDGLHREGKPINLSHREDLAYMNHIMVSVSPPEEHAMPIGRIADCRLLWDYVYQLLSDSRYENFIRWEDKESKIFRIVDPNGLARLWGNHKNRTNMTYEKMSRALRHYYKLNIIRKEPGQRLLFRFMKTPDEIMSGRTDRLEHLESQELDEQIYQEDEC

Sequence of HSF1 (Q00613 whole entry): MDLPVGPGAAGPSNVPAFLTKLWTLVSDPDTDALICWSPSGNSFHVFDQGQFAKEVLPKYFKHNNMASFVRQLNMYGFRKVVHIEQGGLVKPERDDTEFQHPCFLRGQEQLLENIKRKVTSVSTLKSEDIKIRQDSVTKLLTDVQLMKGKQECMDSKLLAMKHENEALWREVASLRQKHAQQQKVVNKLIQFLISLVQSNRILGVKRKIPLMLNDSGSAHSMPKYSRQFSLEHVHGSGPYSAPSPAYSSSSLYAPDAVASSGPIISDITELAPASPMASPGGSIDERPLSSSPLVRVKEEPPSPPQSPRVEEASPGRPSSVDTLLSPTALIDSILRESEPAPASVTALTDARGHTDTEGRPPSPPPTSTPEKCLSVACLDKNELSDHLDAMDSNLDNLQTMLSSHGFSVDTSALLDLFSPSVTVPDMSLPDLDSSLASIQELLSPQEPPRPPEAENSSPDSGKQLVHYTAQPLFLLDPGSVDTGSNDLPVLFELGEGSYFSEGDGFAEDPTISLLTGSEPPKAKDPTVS
Sequence of CRX (O43186 whole entry): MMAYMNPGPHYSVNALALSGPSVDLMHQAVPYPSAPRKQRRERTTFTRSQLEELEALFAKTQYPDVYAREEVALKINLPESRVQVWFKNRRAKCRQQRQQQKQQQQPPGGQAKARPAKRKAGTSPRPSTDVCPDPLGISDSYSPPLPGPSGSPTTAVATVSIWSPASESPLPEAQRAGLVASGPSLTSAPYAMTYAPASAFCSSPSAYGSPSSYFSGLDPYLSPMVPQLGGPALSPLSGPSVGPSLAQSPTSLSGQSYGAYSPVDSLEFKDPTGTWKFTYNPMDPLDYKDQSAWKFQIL
Sequence of ETV1 (P50549 whole entry): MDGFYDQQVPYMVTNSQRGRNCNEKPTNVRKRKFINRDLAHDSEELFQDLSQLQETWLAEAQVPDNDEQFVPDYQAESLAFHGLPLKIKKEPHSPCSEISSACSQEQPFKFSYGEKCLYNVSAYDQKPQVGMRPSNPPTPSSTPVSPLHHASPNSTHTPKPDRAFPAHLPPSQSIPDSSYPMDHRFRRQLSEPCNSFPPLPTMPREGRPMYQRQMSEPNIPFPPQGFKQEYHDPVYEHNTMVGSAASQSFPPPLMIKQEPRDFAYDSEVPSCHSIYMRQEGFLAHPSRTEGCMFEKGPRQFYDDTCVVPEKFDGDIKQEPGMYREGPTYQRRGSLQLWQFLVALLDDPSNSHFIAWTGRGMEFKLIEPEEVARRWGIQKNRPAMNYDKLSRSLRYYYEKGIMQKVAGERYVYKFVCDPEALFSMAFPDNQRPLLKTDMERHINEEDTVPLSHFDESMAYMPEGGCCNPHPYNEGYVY
Sequence of ELF4 (Q99607 whole entry): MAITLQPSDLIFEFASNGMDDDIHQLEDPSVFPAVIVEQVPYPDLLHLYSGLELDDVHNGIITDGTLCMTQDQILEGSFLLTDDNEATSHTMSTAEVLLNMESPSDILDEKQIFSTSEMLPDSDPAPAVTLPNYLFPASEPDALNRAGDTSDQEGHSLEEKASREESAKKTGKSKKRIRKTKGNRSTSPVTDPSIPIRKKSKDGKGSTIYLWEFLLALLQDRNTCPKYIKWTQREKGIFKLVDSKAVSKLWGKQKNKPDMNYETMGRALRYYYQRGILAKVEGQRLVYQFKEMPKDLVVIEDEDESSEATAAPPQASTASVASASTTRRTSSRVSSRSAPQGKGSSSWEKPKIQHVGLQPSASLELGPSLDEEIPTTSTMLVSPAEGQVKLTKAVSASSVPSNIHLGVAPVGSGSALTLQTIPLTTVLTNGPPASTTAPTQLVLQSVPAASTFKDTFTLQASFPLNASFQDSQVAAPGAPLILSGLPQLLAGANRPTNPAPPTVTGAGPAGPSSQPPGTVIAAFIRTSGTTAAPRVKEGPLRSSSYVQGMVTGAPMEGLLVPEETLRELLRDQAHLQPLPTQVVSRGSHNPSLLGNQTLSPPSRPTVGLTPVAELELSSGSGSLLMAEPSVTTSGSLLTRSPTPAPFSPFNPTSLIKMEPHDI
Sequence of ETV5 (P41161 whole entry): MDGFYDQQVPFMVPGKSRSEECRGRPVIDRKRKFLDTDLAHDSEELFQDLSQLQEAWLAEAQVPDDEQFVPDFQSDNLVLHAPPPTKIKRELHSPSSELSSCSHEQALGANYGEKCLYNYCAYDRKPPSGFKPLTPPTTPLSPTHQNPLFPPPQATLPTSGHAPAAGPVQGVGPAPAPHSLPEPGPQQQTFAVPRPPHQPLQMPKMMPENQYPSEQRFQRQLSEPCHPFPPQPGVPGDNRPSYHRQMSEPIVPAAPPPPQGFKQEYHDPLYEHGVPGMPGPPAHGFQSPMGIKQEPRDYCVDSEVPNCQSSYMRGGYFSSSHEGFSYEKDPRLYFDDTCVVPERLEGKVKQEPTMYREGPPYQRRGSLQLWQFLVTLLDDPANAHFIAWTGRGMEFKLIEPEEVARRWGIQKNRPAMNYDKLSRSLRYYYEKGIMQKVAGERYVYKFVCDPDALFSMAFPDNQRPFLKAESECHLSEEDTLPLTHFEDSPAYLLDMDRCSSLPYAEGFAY

With TTCTCT, the binding signal is 1.22 fold enrichment (6-mer frequency, TF over GST control) in the assay with FEV; 1.24 fold enrichment (6-mer frequency, TF over GST control) in the assay with ETV5; 1.84 fold enrichment (6-mer frequency, TF over GST control) with HSF1; 1.16 fold enrichment (6-mer frequency, TF over GST control) with SPIC; 1.26 fold enrichment (6-mer frequency, TF over GST control) in the assay with ELF4; 1.33 fold enrichment (6-mer frequency, TF over GST control) with ELK4. Moreover, the binding signal in the assay with ETV2 was 1.29 fold enrichment (6-mer frequency, TF over GST control); in the assay with ELF3, 1.37 fold enrichment (6-mer frequency, TF over GST control); with CRX, 1.49 fold enrichment (6-mer frequency, TF over GST control); with ETV1, 1.36 fold enrichment (6-mer frequency, TF over GST control); with ERF, 1.19 fold enrichment (6-mer frequency, TF over GST control); in the assay with ETV3L, 1.39 fold enrichment (6-mer frequency, TF over GST control). For the same sequence, the binding signal with ETS2 was 1.23 fold enrichment (6-mer frequency, TF over GST control); with SPDEF, 1.31 fold enrichment (6-mer frequency, TF over GST control); with ETV7, 1.26 fold enrichment (6-mer frequency, TF over GST control); with ELF5 it was 1.35 fold enrichment (6-mer frequency, TF over GST control); with ETV3 it was 1.3 fold enrichment (6-mer frequency, TF over GST control); in the assay with ETV6, 1.24 fold enrichment (6-mer frequency, TF over GST control).
